A short description of assay [1]: qHTS assay for small molecule antagonists of peroxisome proliferator-activated receptor delta signaling (AID 588535; active = well fitted inhibition curve with a large enough effect in the signal ratio, with a control signal flat, not every such curve was filed as active; the % refers to the signal ratio;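 for max response: cells co-treated with a PPAR-delta agonist as stimulator during compound exposure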). The note with it: HEK293T PPARd-UAS-bla, beta-lactamase FRET ratio, 18 h; 460 nm channel. Put shortly:
(§1)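 Cells were seeded at 4000 per well in assay medium containing 2% charcoal/dextran FBS and held 5 hrs at 37 C. Compounds were then added for 18 hrs. CCF4 substrate was applied for 2 hrs at room temperature before fluorescence reading.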

Assay [2] deals with Peroxisome proliferator-activated receptor delta (Homo sapiens) (UniProt Q03181). Described as above. As to conditions: HEK293T PPARd-UAS-bla, beta-lactamase FRET ratio, 18 h; series mostly up to 76.7 µM. Put shortly: as §1
Chain of Peroxisome proliferator-activated receptor delta (Homo sapiens) (Q03181 whole entry, looked up): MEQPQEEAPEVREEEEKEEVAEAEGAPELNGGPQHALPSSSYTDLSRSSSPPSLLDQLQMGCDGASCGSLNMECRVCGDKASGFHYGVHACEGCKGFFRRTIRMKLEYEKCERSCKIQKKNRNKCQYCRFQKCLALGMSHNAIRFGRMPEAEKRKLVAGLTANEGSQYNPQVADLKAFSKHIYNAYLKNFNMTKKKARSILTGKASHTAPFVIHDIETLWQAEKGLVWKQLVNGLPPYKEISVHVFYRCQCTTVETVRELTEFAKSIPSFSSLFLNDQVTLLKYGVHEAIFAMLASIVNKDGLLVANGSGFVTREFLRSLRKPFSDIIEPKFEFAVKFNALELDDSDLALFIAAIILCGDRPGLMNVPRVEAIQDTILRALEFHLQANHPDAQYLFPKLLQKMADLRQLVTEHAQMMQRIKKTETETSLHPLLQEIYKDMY
For assay [3], the target named is Peroxisome proliferator-activated receptor gamma (Homo sapiens) (UniProt P37231). Put plainly: qHTS assay for small molecule agonists of peroxisome proliferator-activated receptor gamma signaling (AID 588536; active = well fitted curve in the direction sought with a large enough effect in the signal ratio, with a control signal flat, not every such curve was filed as active; the % refers to the signal ratio;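 note: 0% = DMSO basal wells and 100% = rosiglitazone at 2 µM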). The note with it: HEK293 PPARg-UAS-bla, beta-lactamase ratio, 16 h, percent of rosiglitazone response, DMSO as zero; series mostly up to 76.7 µM. Put shortly:
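Ratiometric blue/green fluorescence (405 nm excitation; 460 and 530 nm emission) from CCF4-loaded HEK293 reporter cells serves as signal. Exposure to test compounds lasts 16 h at 37 C in medium containing 1% charcoal/dextran-treated serum.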

In assay [4] the target is Vitamin D3 receptor (Homo sapiens) (UniProt P11473). Description: qHTS assay for small molecule antagonists of vitamin D receptor signaling (AID 588541).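 Note: receptor activated by calcitriol during compound treatment; % is set by controls: 0 for no effect and ±100 for the full control effect.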 As to conditions: HEK293T VDR-UAS-bla, beta-lactamase ratio, antagonist mode; series mostly up to 76.7 µM. The essentials: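 VDR-UAS-bla HEK293T cells in 2% charcoal-stripped FBS were stimulated with 1-alpha,25-dihydroxyvitamin D3 (3 nM final) plus compound for 16 h at 37 C. The beta-lactamase CCF4 readout was normalized to 50 nM agonist and DMSO, and Hill fits gave IC50.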
Chain of Vitamin D3 receptor (Homo sapiens) (P11473 whole entry, looked up): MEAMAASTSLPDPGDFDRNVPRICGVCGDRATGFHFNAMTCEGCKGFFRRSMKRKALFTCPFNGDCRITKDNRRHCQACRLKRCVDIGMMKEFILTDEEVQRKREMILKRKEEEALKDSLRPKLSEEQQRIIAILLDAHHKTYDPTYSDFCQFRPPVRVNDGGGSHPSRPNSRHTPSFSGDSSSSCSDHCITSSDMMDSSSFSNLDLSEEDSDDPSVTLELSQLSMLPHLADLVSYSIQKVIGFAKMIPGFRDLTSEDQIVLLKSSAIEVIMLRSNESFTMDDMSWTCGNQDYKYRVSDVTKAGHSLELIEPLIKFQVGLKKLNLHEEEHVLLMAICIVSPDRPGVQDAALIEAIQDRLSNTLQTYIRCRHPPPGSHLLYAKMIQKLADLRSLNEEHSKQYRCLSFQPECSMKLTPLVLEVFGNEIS

A short description of assay [5]: qHTS assay for small molecule agonists of retinoid X receptor alpha signaling (AID 588544).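 For activation: 0% = DMSO basal wells and 100% = reference agonist.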 The note with it: HEK293T RXRa-UAS-bla, beta-lactamase reporter, 18 h; 530 nm emission.
Assay [6] concerns the target Retinoic acid receptor RXR-alpha (Homo sapiens) (UniProt P19793). Described as above. As to conditions: HEK293T RXRa-UAS-bla, beta-lactamase reporter, 18 h; series mostly up to 76.7 µM.
Assay [7] concerns the target Thyroid hormone receptor beta (Homo sapiens) (UniProt P10828). Description: qHTS assay for small molecule agonists of thyroid hormone receptor beta signaling (AID 588545).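 Note: 0% = DMSO only and 100% = 10 nM T3.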 The note with it: TR-UAS-bla GripTite HEK 293, beta-lactamase ratio, agonist mode, 18 h; series mostly up to 76.7 µM. Put shortly:
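Beta-lactamase reporter activity under TR response element control is measured in HEK 293 cells after 18 hrs compound exposure. Signal is ratiometric CCF4 fluorescence, 460/530 nm.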

Assay [8] is described as follows: qHTS assay for small molecule antagonists of retinoid X receptor alpha signaling (AID 588546; active = well fitted inhibition curve with a large enough effect in the signal ratio, with a control signal flat, not every such curve was filed as active; the % refers to the signal ratio;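 note: cells stimulated with 9-cis-retinoic acid as agonist; % is set by controls: 0 for no effect and ±100 for the full control effect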). The note with it: HEK293T RXRa-UAS-bla, beta-lactamase ratio, antagonist mode; measured here: W530 green channel, cytotoxicity proxy. Put shortly:
(§2)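 Beta-lactamase reporter inhibition, read as CCF4 fluorescence ratio (ex 405, em 460/530 nm) after 2 h at RT. HEK293T UAS-bla cells, 2500/well, were stimulated with 9-cis-RA at 500 or 100 nM final alongside test compound for 18 h at 37 C.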

In assay [9] the target is Retinoic acid receptor RXR-alpha (Homo sapiens) (UniProt P19793). The description is as above. The note with it: HEK293T RXRa-UAS-bla, beta-lactamase ratio, antagonist mode. Put shortly:
as §2

A short description of assay [10]: qHTS assay for small molecule activators of the p53 signaling pathway (AID 651743; active = well fitted activation curve with a large enough effect in the signal ratio, not every such curve was filed as active; the % refers to the signal ratio; note: % of control where 0% means no effect). As to conditions: HCT-116 p53RE-bla, beta-lactamase FRET ratio, 16 h; activation: stronger effect = higher value. The essentials: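 HCT-116 p53RE-bla, 4,000 cells/well; 5 h settle; cpd/DMSO 16 h, 37 C; LiveBLAzer B/G 2 h RT; fluorescence intensity.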
The nature of assay [11]: qHTS assay for small molecule activators of the nuclear factor-kappa B (NF-kB) signaling pathway (AID 651749; active = well fitted activation curve with a large enough effect in the signal ratio; the % refers to the signal ratio; note: % of control where 0% means no effect). As to conditions: NF-kB-bla ME-180 cells, beta-lactamase FRET ratio, 16 h; activation: stronger effect = higher value. Put shortly:
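Incubation lasted 16 hr at 37C in 5% CO2 after 23 nL compound addition to ME-180 NF-kB-bla cells. Activation appears as beta-lactamase-mediated FRET loss.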

Assay [12] in a line: qHTS assay for environmental chemicals that activate the Aryl hydrocarbon Receptor (AhR) signaling pathway (AID 651777; active = well fitted curve in the direction sought with a large enough effect; an effect the other way counts as inactive or inconclusive; note: % of control where 0% means no effect; nearly all actives have a fitted effect of over 15% in size). The note with it: 1A2-DRE human hepatoma cells, luciferase, 24 h; activation: stronger effect = higher value. The essentials:
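Following a 24 hr incubation with test chemicals at 37 C and 5% CO2, 1A2-DRE human hepatoma cells received One-Glo reagent; after 30 min at room temperature, luciferase output reflected CYP1A2 induction via AhR.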

For assay [13], the target named is Peroxisome proliferator-activated receptor alpha (Homo sapiens) (UniProt Q07869). Description: qHTS assay for small molecule agonists of the peroxisome proliferator-activated receptor alpha (PPARalpha) signaling pathway (AID 651778; active = well fitted curve in the direction sought with a large enough effect; an effect the other way counts as inactive or inconclusive; note: % of control where 0% means no effect). As to conditions: PathHunter PPARalpha complementation, chemiluminescence, 6 h; max response: stronger effect = higher value. Put shortly: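 Enzyme-fragment complementation assay in which ligand-bound PPARalpha translocates and forms an active enzyme that generates chemiluminescence. Cells were plated overnight, exposed to compound for 6 hr at 37 C, and then given detection reagent for 60 min at room temperature.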
Chain of Peroxisome proliferator-activated receptor alpha (Homo sapiens) (Q07869 whole entry, looked up, the tested form may be a part): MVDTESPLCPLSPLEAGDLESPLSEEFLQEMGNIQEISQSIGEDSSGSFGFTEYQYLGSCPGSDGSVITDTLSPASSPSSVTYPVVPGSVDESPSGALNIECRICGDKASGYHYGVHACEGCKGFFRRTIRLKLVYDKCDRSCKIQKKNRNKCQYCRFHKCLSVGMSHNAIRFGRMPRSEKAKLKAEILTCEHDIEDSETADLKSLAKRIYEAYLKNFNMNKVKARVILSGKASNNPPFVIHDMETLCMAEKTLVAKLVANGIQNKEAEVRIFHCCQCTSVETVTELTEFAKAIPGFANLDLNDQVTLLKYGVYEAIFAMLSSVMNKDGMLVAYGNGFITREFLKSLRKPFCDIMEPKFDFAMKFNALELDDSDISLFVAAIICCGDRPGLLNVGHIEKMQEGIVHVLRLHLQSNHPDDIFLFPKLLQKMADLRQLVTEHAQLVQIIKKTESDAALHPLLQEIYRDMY

Assay [14] can be described thus: qHTS assay for small molecule agonists of the antioxidant response element (ARE) signaling pathway measured by Nrf2-dependant transcriptional activity (AID 720636; active = well fitted curve in the direction sought with a large enough effect in the repeat runs; an effect the other way counts as inactive or inconclusive;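 note: HepG2 cells with an ARE-driven luciferase reporter; % of control where 0% means no effect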). As to conditions: ARE-luc HepG2, Nrf2 luciferase reporter, 16 h; series mostly up to 92.4 µM. Put shortly:
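ONE-Glo luminescence, read 30 min after reagent addition at room temperature, reflected ARE reporter activity in HepG2 cells that had been incubated with compound for 16 hr at 37 C in 1% dialyzed FBS.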

The nature of assay [15]: qHTS assay for small molecule agonists of the antioxidant response element (ARE) signaling pathway measured by Nrf2-dependant transcriptional activity - cell viability counter screen (AID 720653; active = well fitted curve in the direction sought with a large enough effect in the repeat runs; an effect the other way counts as inactive or inconclusive; note: % is set by controls: 0 for no effect and ±100 for the full control effect). As to conditions: ARE-bla HepG2 viability, CellTiter-Glo ATP luminescence, 16 h; max response: stronger effect = lower value. The essentials: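 ARE-bla HepG2 cells treated with compounds for 16 h at 37C; this counter screen measures viability as intracellular ATP by CellTiter-Glo luminescence after 30 min at room temperature.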

The nature of assay [16]: qHTS assay for cell viability of HEK293 cells (AID 743288; active = well fitted curve in the direction sought with a large enough effect; an effect the other way counts as inactive or inconclusive; note: nearly all actives have a fitted effect of over 50% in size; note: potency is the fitted concentration of half-maximal effect; for max response: % is set by controls: 0 for no effect and ±100 for the full control effect). As to conditions: ATP luminescence (CellTiter-Glo), 18 h; max response: stronger effect = lower value. Put shortly: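 Parental HEK293 cells, 2,000 per well, preincubated at least 5 h at 37 C, then exposed to compounds in DMSO for 18 h at 37 C. Viability by CellTiter-Glo ATP luminescence after 30 min at room temperature.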

The nature of assay [17]: qHTS assay for cell viability of the p53RE-bla HCT-116 cell line (AID 743292; active = well fitted curve in the direction sought with a large enough effect; an effect the other way counts as inactive or inconclusive; note: % is set by controls: 0 for no effect and ±100 for the full control effect; nearly all actives have a fitted effect of over 55% in size). The note with it: p53RE-bla HCT-116 viability, ATP luminescence, 16 h; series mostly up to 95 µM. Put shortly:
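After plating at 4,000 cells per well and a 5 h rest at 37 C, HCT-116 cells carrying p53RE-bla received test chemicals in DMSO. Sixteen hours later at 37 C, CellTiter-Glo was added and luminescence recorded following 30 min at room temperature.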

Assay [18] has as its target Nuclear receptor subfamily 1 group I member 2 (Rattus norvegicus) (UniProt Q9R1A7). Description: qHTS assay for small molecule activators of the rat pregnane X receptor (rPXR) signaling pathway (AID 651751; call rule not given here; note: 0% is about no effect). The note with it: rPXR reporter cells, luciferase (One-Glo), 24 h.
The nature of assay [19]: qHTS assay for small molecule activators of the human pregnane X receptor (PXR) signaling pathway (AID 720659; call rule not given here; note: 0% is about no effect). The note with it: DPX-2 HepG2 CYP3A4-luciferase, 24 h; series mostly up to 92.3 µM.
The target of assay [20] is Vitamin D3 receptor (Homo sapiens) (UniProt P11473). Description: qHTS assay for small molecule agonists of vitamin D receptor signaling (AID 588543).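 Note: 0% = DMSO basal and 100% = reference agonist control.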 The note with it: HEK293T VDR-UAS-bla, beta-lactamase ratio, 16 h; series mostly up to 76.8 µM. The essentials: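 VDR-UAS-bla HEK293T cells, 2000/well, 2% charcoal-stripped FBS; compound titration 16 h at 37 C; CCF4 beta-lactamase ratio read. Normalized to 50 nM 1-alpha,25-dihydroxyvitamin D3 (100%) and DMSO; Hill fit gives EC50, efficacy.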

“And” between values parts separate entries of the source, which are not always exact repeats. Identical values can stand only once. Results filed as inconclusive are left out. The source made the active and inactive calls. Unless noted, calls come from the whole dose curve.

Chain of Thyroid hormone receptor beta (Homo sapiens) (P10828 whole entry, looked up): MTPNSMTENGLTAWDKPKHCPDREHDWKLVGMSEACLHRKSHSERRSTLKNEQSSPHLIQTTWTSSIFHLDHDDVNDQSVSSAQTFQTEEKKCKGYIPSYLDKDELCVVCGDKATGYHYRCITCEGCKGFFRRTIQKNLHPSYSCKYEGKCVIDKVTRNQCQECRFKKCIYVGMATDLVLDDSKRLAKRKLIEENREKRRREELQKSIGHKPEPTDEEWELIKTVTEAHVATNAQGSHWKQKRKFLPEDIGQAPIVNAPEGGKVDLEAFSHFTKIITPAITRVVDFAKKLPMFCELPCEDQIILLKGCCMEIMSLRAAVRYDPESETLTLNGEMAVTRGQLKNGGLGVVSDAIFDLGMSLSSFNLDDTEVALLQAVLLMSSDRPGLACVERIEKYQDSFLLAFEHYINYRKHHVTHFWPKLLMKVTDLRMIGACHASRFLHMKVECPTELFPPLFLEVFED
Chain of Nuclear receptor subfamily 1 group I member 2 (Rattus norvegicus) (Q9R1A7 whole entry, looked up): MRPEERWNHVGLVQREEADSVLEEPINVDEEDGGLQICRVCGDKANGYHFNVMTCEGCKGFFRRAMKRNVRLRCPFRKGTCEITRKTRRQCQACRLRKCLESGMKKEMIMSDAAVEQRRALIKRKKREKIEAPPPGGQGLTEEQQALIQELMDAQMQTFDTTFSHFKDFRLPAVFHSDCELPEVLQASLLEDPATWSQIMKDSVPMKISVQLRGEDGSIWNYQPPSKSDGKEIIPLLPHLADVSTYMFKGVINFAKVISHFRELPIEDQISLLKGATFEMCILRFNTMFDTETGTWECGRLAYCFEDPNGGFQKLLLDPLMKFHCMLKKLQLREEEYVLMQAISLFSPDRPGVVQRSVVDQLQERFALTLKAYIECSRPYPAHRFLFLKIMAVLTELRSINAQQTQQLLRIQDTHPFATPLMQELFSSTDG
Chain of Peroxisome proliferator-activated receptor gamma (Homo sapiens) (P37231 whole entry, looked up): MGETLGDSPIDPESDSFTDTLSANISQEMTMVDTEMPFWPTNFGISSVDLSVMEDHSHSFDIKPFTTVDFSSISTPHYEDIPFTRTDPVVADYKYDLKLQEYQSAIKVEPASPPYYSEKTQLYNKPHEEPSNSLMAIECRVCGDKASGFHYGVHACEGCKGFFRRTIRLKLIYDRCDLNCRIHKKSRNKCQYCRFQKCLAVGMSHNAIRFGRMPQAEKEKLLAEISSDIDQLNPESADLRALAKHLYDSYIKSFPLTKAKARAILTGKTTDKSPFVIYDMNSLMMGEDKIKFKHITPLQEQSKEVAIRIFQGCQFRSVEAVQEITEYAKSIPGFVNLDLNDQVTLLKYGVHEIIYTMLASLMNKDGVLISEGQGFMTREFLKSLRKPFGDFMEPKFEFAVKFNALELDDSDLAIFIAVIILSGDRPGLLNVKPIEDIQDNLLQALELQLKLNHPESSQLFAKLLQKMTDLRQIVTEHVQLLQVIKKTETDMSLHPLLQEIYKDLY
Chain of Retinoic acid receptor RXR-alpha (Homo sapiens) (P19793 whole entry, looked up): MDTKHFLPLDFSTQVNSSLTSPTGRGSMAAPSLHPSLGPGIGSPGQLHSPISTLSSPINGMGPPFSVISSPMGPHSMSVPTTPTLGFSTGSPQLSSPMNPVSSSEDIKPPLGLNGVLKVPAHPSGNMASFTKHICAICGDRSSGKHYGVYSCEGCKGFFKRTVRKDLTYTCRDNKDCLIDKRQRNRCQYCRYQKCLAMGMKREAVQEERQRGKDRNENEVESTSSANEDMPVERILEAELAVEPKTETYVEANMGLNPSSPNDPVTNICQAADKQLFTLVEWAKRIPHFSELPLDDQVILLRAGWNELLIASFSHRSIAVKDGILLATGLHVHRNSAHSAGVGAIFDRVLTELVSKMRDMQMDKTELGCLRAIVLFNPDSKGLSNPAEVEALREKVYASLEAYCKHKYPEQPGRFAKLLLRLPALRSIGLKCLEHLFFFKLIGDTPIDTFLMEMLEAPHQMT

`C=C(C)C(=O)OCCCCCCCCCCCC`: the max response in assay [1] was -35.9%; in assay [5], -11.6%; in [8], -6.86%; in assay [9], 6.49% (inactive); in assay [13], -1.38% (inactive); in assay [15] it was 11.2% (inactive). In addition, the max response is -6.64% (inactive) in [16] and 1.96% (inactive) in assay [18]. Moreover, the Potency entry in assay [2], in [4], in [6], in assay [7], in assay [14] and in assay [17] was “inactive” throughout. Also, the outcome in [3] and in assay [19] was inactive. Also, the activation in [10] was 1.89% (inactive); in assay [11], -0.811% (inactive); in assay [12] it was 1.15% (inactive).
On to `CCO[Si](CCC#N)(OCC)OCC`, for which the outcome in assay [3] and in assay [19] was inactive. The max response in assay [5] was -7.96%; in [8], -13.6%; in assay [9], -7.94% (inactive); in assay [15] it was -7.54% (inactive); in [16], -14.2% (inactive); in assay [18], -1.9% (inactive). Further, the Potency entry in assay [6], in assay [7] and in assay [14] was “inactive” in each case. The activation in assay [11] was 0.629% (inactive).
As to `CC1(C)[C@@H]([C@@H](Br)C(Br)(Br)Br)[C@H]1C(=O)O[C@H](C#N)c1cccc(Oc2ccccc2)c1`, the activation in assay [10] was 11.9% (inactive); in assay [12] it was 0.917% (inactive). In addition, the max response in [13] is -5.06% (inactive); in assay [15], -14.5% (inactive). Further, the Potency result in assay [14] and in assay [17] was “inactive” throughout. Besides, in [16], the Potency was 50.1 µM (active).
`CCCCOC(=O)[C@@H](C)Oc1ccc(Oc2ccc(C(F)(F)F)cn2)cc1`: the max response in assay [1] is 35.2% and 48.6%; in assay [5] it was -3.89% and -1%; in assay [8], -5.61% and -1.04%; in [9] it was 9.28% (inactive) and -16% (inactive); in [13], -0.0053% (inactive) and -0.638% (inactive); in assay [15], -10.9% (inactive) and -13.9% (inactive). Besides, the max response in assay [18] was -5.37% (inactive) and -2.58% (inactive). In addition, the Potency entry in assay [2], in assay [4], in assay [6], in assay [7], in [14] and in assay [17] was “inactive” throughout. Besides, the result in assay [3] and in assay [20] was inactive. The activation in assay [10] is -5.64% (inactive) and -5.4% (inactive); in assay [11], -0.296% (inactive) and -2.63% (inactive).
On to `CCCCCCCC/C=C\CCCCCCCCCCCCC`, for which the max response in assay [1] is 20.5%; in assay [5], 4.69%; in [8], -11.4%; in assay [9], 1.65% (inactive); in [15] it was 1.5% (inactive); in [16], -4.21% (inactive). Besides, the max response in [18] is -1.72% (inactive). Also, the Potency entry in assay [2], in [4], in [6], in assay [7] and in assay [14] was “inactive” each time. The outcome in assay [3] and in assay [19] was inactive. Besides, the activation in assay [10] was -1.77% (inactive); in [11] it was -1.6% (inactive); in [12] it was -0.312% (inactive).
With `CSc1ccc(Cl)cc1`, the max response in [1] was 24.7%; in assay [5], 8.86%; in assay [8], 18.6%; in [9] it was -2.56% (inactive); in [13] it was -0.0243% (inactive); in assay [15], -9.05% (inactive). For the same compound, the max response in assay [18] was -1.44% (inactive). In addition, the Potency result in [2], in [4], in assay [6], in [7], in [14] and in assay [17] was “inactive” each time. For the same compound, the result in [3], in assay [20] and in assay [19] was inactive. In addition, the activation is -1.66% (inactive) in assay [11] and -3.53% (inactive) in assay [12].

Source of the values: PubChem BioAssay (NCATS).
